Assay outcomes: PubChem, several laboratories
A selection: hits, their analogues and other compounds. The true share with any hit is near 4.8%.
MPTP block = mitochondrial permeability transition pore inhibitors, primary screen, biochemical, isolated mouse mitochondria, absorbance. Ca2+ swelling absorbance, 30 min. inhibition, % at 10 µM. hit rate 1.4% among 360,000. AID 602449, 2012;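 active = inhibition of 50% or more, scaled per plate between neutral and stimulator controls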;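 note: 0% = DMSO wells given calcium and 100% = 1 mM EGTA wells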
Mdm2 MdmX PPI = inhibitors of human Mdm2-MdmX association, primary screen, cell-based, luminescence, split luciferase, SaOS-2, uHTS. Protein Mdm4 (Homo sapiens) + E3 ubiquitin-protein ligase Mdm2 (Homo sapiens), …. SaOS-2 split-luciferase Mdm2/MdmX complementation. AID 485346, 2010. inhibition, % at 8 µM. hit rate 3% among 330,000;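 active = inhibition of at least 50% at 8 µM in the primary screen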
Target sequence (O15151 whole entry, looked up): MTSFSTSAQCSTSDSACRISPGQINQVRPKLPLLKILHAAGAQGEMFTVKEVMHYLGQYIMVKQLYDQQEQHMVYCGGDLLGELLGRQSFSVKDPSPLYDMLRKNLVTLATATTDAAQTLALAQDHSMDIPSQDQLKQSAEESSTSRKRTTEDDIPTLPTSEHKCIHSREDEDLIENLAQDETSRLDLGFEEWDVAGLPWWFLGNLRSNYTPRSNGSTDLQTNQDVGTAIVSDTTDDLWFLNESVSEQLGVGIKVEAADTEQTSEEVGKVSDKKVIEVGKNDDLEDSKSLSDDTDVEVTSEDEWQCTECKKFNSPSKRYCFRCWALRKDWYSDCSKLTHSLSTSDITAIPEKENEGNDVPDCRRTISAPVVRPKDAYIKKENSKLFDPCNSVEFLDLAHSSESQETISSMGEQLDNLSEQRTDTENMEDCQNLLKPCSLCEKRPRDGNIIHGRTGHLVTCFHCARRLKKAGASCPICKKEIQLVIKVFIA
Target sequence (Q00987 whole entry, looked up): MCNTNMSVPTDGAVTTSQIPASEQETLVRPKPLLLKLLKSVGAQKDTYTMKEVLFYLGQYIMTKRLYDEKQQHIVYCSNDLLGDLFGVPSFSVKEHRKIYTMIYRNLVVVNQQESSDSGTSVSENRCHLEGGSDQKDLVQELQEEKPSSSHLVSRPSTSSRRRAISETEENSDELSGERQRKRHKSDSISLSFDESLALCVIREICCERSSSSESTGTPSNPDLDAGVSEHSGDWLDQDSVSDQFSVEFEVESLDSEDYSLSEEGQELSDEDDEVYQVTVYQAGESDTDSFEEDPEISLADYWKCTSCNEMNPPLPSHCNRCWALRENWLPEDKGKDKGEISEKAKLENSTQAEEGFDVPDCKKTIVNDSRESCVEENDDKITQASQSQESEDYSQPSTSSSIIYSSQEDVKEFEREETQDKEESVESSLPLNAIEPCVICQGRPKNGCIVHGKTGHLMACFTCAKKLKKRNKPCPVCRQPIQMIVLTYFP
Beta apoptosis = inhibitors of cytokine-induced beta cell apoptosis, primary screen, luminescence; INS-1E cytokine-induced death, ATP luminescence, 48 h; percent of positive-control rescue, neutral wells zero; protection from apoptosis, % (test concentration not listed); hit rate 0.8% among 300,000;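 active = Every replicate reaches about 75%, or at least half do and their mean reaches it too, limit read from the data; inconclusive = At least half of replicates reach the limit but their mean does not; inactive = Under half of replicates reach the limit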;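 note: 0% = cytokine-treated negative control wells and 100% = positive control rescue; higher means more ATP so stronger rescue from cytokine killing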
CSC inhib = cancer stem cell viability inhibitors, primary screen, luminescence; hit rate 1.1% among 300,000; cancer stem cell-like cells viability; inhibition, % at 7.5 µM; in the data active = inhibition above about 75%; inconclusive = no clear call, values can overlap the other calls; tested in HMLE shEcad cells
Calb FLC = C. albicans growth inhibition with fluconazole, primary screen, CaCi-2 strain, Alamar Blue fluorescence | hit rate 0.57% among 300,000 | C. albicans CaCi-2 (fluconazole-resistant clinical isolate) + fluconazole, 48 h | growth inhibition, % (concentration not given with the values) | AID 1979, 2009;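 active = growth inhibition above about 58% in most replicates, limit read from the data, passing the limit was not always enough; inconclusive = exactly half the replicates above a set limit; inactive = most replicates below a set limit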;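 note: all wells also contain fluconazole at 8 µg/ml as a sub-toxic cotreatment; 0% = median of DMSO wells and 100% = median of geldanamycin control wells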
Numbers without * were called inactive; ? = inconclusive; · = not tested or not shown.

SMILES | MPTP block | Mdm2 MdmX PPI | Beta apoptosis | CSC inhib | Calb FLC
CCCCC[C@H](C)N1C[C@@H](COCc2ccccc2)Oc2cc(N3CCC[C@H]3C(N)=O)ccc2S1(=O)=O | -2 | · | · | · | ·
COc1ccc(NC(=O)CCCc2ccccc2)c(OC)c1 | 0 | 9 | 2 | -16 | 4
Cc1ccc(C2CC(c3ccc(C)cc3)n3nc(N)nc3N2)cc1 (stereo unspecified) | 0 | 10 | 103* | · | -3
Cc1ccc(C(C)C)c(OCc2ccc(C(=O)N/N=C/c3ccc(O)cc3O)cc2)c1 | 3 | · | 116* | 101* | 1
O=S(=O)(Nc1cccc(-c2ccc3nncn3n2)c1)c1cccc(F)c1 | 0 | 9 | 2 | -4 | 0
O=C(NCCCN1CCCC1=O)c1cccc(S(=O)(=O)N2CCCCC2)c1 | -4 | -1 | 3 | 13 | ·
COCCN1C(=O)CSCC1(C)C(=O)NCc1ccccc1 (stereo unspecified) | -2 | · | · | · | ·
Cc1ccc(N/N=C/c2ccc3c(c2)OCCO3)cc1Cl | -1 | 8 | · | 13 | 102*
c1ccc(-c2nnc(-c3ccccc3)nn2)cc1 | 0 | -191 | -5 | 2 | -26
CCOc1ccc(NC(=O)c2cn(-c3ccc(OCC)cc3)c(=O)c3cc(OC)c(OC)cc23)cc1 | 2 | 19 | 1 | 8 | 86*
Cc1[nH]c2ccccc2c1/C=N/NC(N)=S | 2 | 11 | -7 | 2 | 1
C=CCOc1c(Cl)cc(CNCCCN2CCOCC2)cc1OC | 1 | 9 | -1 | -4 | -1
COc1ccc(NC(=O)Cc2nnc(SCC(=O)Nc3nccs3)n2C)cc1 | -1 | 7 | -7 | -10 | -8
CCC1=NN(C(=O)c2ccc(Cl)cc2)C(O)(c2ccc(C)cc2)C1 (stereo unspecified) | 29 | 32 | 5 | 99* | 0
CN1/C(=C\C(=S)NC(=O)c2ccc([N+](=O)[O-])cc2)C(C)(C)c2ccccc21 | 2 | -3 | 103* | -6 | ?
Cc1cc(C)c[n+](C(C)C(=O)c2ccc(-c3ccccc3)cc2)c1 (stereo unspecified) | 2 | 15 | 93* | 28 | -16
CCN(c1ccccc1)S(=O)(=O)c1ccc(Cl)c(NC(=O)CN2C(=O)NC3(CCCC3)C2=O)c1 | 2 | -3 | -2 | 0 | 96*
C(=N\Nc1nc2ccccc2[nH]1)/c1c[nH]c2ccccc12 | 39 | -7 | 119* | -4 | 2
COc1cccc(-n2c(SCc3cc(=O)oc4cc(O)c(O)cc34)nc3ccccc3c2=O)c1 | 29 | · | -6 | 100* | 106*
COC(=O)c1ccc2cc(C)cc(C)c2n1 | 0 | · | · | · | ·
Cc1ccc2cc(C3C(C#N)=C(N)Oc4c3ccc3cccnc43)c(=O)[nH]c2c1 (stereo unspecified) | -3 | 22 | 88* | 70 | 87*
O=C(CS(=O)(=O)Nc1ccc(F)cc1Cl)Nc1ccc(F)cc1Cl | 1 | -11 | · | · | 79*
COC(=O)c1ccc(COc2ccc(/C=C(\C#N)c3nc4ccccc4[nH]3)cc2OC)o1 | -2 | 32 | -3 | 3 | 79*
CC1=C/C(=N\OS(=O)(=O)c2ccccc2)C(C(C)C)=CC1=O | 6 | · | ? | 62 | ·
O=c1[nH]c(=S)[nH]c2c1[C@H](CCc1cccc(Cl)c1)O[C@H](C1CCCC1)C2 | -1 | · | · | · | ·
SMILES | MPTP block | Mdm2 MdmX PPI | Beta apoptosis | CSC inhib | Calb FLC
Cc1c(/C=N\NC(=O)c2ccc([N+](=O)[O-])cc2)cnn1C | -1 | 6 | -7 | -9 | -20
CC(=O)c1cccc(NS(=O)(=O)c2ccc(N/C=C\C(=O)c3ccc(F)cc3)cc2)c1 | 32 | 7 | 98* | 20 | -35
O=C(N/N=C/c1cn(-c2ccccc2)nc1-c1ccc(F)cc1)c1ccc(Br)o1 | -1 | 34 | 110* | 31 | 4
COc1cc2cc(C(=O)N3CCOCC3)cc(-c3ccc(C)cc3)c2cc1OC | 1 | 19 | 101* | -2 | -6
CCc1nc2ccc(C(=O)NCCCN3CCCC3=O)cn2c1N(CC)CCOC | 0 | · | · | · | ·
Cc1nc2ccc(S(=O)(=O)CCC(=O)NCc3ccc(Cl)cc3)cc2s1 | -1 | · | · | · | ·
O=C(N/N=C/c1cc(Cl)ccc1O)c1cccnc1 | 0 | 31 | 86* | 31 | 20
COc1ccc(CN([C@H](C)CO)S(=O)(=O)N(Cc2ccccc2)[C@H](CO)C(C)C)cc1 | 0 | -13 | -5 | -5 | ·
COc1cccc(NC(=O)c2cc(-c3ccncc3)nc3c(C)cc(C)cc23)c1 | 1 | 22 | 6 | 39 | -2
